Records with an inconclusive call do not appear. Entries that show only a call come without a potency. The source made the active and inactive calls. Unless noted, calls follow the shape of the dose curve; as a rule, active = well fitted cell-killing curve with a large enough effect in the repeat runs; inconclusive = weak or mixed curves, or effect the other way; inactive = no such curve, though single readings can be large or run the other way.

Peroxisome proliferator-activated receptor gamma (Homo sapiens), sequence (P37231 whole entry, looked up): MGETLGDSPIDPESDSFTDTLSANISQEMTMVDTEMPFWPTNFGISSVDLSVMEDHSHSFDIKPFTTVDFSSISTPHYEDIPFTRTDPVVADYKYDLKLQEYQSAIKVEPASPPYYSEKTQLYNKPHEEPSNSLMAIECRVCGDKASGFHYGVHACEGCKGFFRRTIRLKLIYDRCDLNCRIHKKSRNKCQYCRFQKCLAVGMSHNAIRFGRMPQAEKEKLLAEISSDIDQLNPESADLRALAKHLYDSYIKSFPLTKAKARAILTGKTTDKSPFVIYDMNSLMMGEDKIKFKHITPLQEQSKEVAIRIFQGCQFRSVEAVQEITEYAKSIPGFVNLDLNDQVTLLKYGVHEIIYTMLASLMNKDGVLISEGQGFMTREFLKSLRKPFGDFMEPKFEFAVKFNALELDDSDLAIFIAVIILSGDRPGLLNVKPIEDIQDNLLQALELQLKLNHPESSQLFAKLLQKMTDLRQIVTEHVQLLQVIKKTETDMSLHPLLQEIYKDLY

In one assay the target is Peroxisome proliferator-activated receptor gamma (Homo sapiens) (UniProt P37231). As to the kind of experiment: qHTS assay to identify small molecule agonists of the peroxisome proliferator-activated receptor gamma (PPARg) signaling pathway (AID 743094; active = well fitted activation curve with a large enough effect in the signal ratio in the repeat runs, not every such curve was filed as active; the % refers to the signal ratio). The following applies: HEK293H PPARg-UAS-bla, beta-lactamase FRET ratio, 17 h; series mostly up to 57 µM. In a few lines:
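Reporter activation was scored by fluorescence of cleaved LiveBLAzer B/G substrate (1 h, room temperature) in PPARg-bla HEK293H cells previously treated 17 h at 37C with DMSO-dissolved compounds.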
With `CC(C)CC(O)Cc1ccccc1` (stereo not given), the result was inactive.
Take `O=C(O)/C=C(\CC(=O)O)C(=O)O`: the outcome was inactive.
Turning to `COCc1nnc(-c2ccc[n+]([O-])c2)n1-c1c(Cl)c(Cl)cc2[nH]c(=O)c(=O)[nH]c12`, the outcome was inactive.
As to `Cc1ccc(N)nc1`, the result was inactive.

Another assay has the same target. The experiment in a line: qHTS assay to identify small molecule antagonists of the peroxisome proliferator-activated receptor gamma (PPARg) signaling pathway (AID 743191; calls by dose curve; also: nearly all actives have a fitted effect of over 30% in size). The following applies: HEK293H PPARg-UAS-bla, beta-lactamase ratio, antagonist, 17 h; series mostly up to 62.6 µM. An outline of the steps: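 Beta-lactamase reporter under UAS control in HEK293H PPARg-bla cells; compound treatment 17 h at 37C. Read-out: fluorescence intensity after 1 h room-temperature incubation with LiveBLAzer B/G FRET substrate.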
Take `COC(=O)/C=C(\C)CCC=C(C)C`: the result was inactive.
`CNC(C)=O`: the outcome was inactive.
On to `CC(=O)c1ccc2ccc3ccccc3c2c1`, for which the result was inactive.
On to `CCN1CCN(C(=O)N[C@@H](C(=O)N[C@@H]2C(=O)N3[C@@H]2SC(C)(C)[C@H]3C(=O)O)c2ccccc2)C(=O)C1=O`, for which the result was inactive.
Regarding `Cc1ccc(O)c([N+](=O)[O-])c1`, the outcome was inactive.
On to `CC(C)(C)C(=O)CC(=O)C(C)(C)C`, for which the outcome was inactive.
The same measure, in the same setting: the same measure for `CC(=O)Nc1ccc(OCCOCCOc2ccc(NC(C)=O)cc2)cc1`: “inactive”; for `Cc1ccc(NC(N)=O)cc1`: “inactive”; for `CC(C)(C)c1ccc(N)cc1`: “inactive”.
As for `CC(CC(=O)Cl)CC(C)(C)C` (stereo not given), the result was inactive.
As for `COCCCOc1cc(C[C@@H](C[C@H](N)[C@@H](O)C[C@H](C(=O)NCC(C)(C)C(N)=O)C(C)C)C(C)C)ccc1OC`, the result was inactive.
For `O=C(O)Cc1c(Cl)ccc(Cl)c1Cl`, the outcome was inactive.
Take `CC(C)(O)c1ccc(C(C)(C)O)cc1`: the outcome was inactive.
Take `CCO[Si](CC(C)C)(OCC)OCC`: the result was inactive.
Consider `CC(=O)OC/C=C(/C)CCC=C(C)C`, for which the outcome was inactive.
For `CCCCCCCCCCCCCCBr`, the result was inactive.
On the same count and under the same terms, next, `NCC1CCC(C(=O)Oc2ccc(CCC(=O)O)cc2)CC1` (stereo not given): “inactive”; `Cc1cc(C)c(N)c(Cl)c1`: “inactive”; `CC(C)CC(O)Cc1ccccc1` (stereo not given): “inactive”.
Still for that read-out and setting: next, `COCc1nnc(-c2ccc[n+]([O-])c2)n1-c1c(Cl)c(Cl)cc2[nH]c(=O)c(=O)[nH]c12`: “inactive”; `Cc1ccc(N)nc1`: “inactive”.

Test system in a further assay: not listed separately
As to the kind of experiment: qHTS assay to identify small molecule antagonists of the peroxisome proliferator-activated receptor gamma (PPARg) signaling pathway - cell viability counter screen (AID 743194). Also: nearly all actives have a fitted effect of over 55% in size. As to conditions: PPARg-bla HEK293H viability, CellTiter-Glo luminescence, 17 h, co-treated with 50 nM rosiglitazone; series mostly up to 62.6 µM. In a few lines: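 Viability was measured as CellTiter-Glo luminescence in GeneBLAzer PPARg UAS-bla HEK293H cells. These cells had been exposed 17 h at 37 C to compounds together with rosiglitazone at 50 nM final, with the beta-lactamase readout taken in the same wells.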
For `COC(=O)/C=C(\C)CCC=C(C)C`, the outcome was inactive.
Regarding `CNC(C)=O`, the result was inactive.
The same measure, in the same setting: the same measure for `CCN1CCN(C(=O)N[C@@H](C(=O)N[C@@H]2C(=O)N3[C@@H]2SC(C)(C)[C@H]3C(=O)O)c2ccccc2)C(=O)C1=O`: “inactive”; for `Cc1ccc(O)c([N+](=O)[O-])c1`: “inactive”.
As for `CC(C)(C)C(=O)CC(=O)C(C)(C)C`, the outcome was inactive.
For the molecule `CC(=O)Nc1ccc(OCCOCCOc2ccc(NC(C)=O)cc2)cc1`, the result was inactive.
For the molecule `Cc1ccc(NC(N)=O)cc1`, the result was inactive.
As to `CC(C)(C)c1ccc(N)cc1`, the outcome was inactive.
Turning to `NS(=O)(=O)c1cc2c(cc1C(F)(F)F)NCNS2(=O)=O`, the outcome was inactive.
In the case of `Clc1cc(Cl)c(Cl)c(Cl)c1Cl`, the outcome was inactive.
`COCCCOc1cc(C[C@@H](C[C@H](N)[C@@H](O)C[C@H](C(=O)NCC(C)(C)C(N)=O)C(C)C)C(C)C)ccc1OC`: the outcome was inactive.
Consider `CCCCS`, for which the outcome was inactive.
With `C/C=C(\C)C=O`, the result was inactive.
On the same count and under the same terms, next, `O=C(O)Cc1c(Cl)ccc(Cl)c1Cl`: “inactive”.
Regarding `CCCCCCCCCCCCCCCCN(C)C`, the activity change, negative = cytotoxicity is 2.19% [at 5.95 µM] (inactive).
Consider `O=C(OOC(=O)c1ccccc1)c1ccccc1`, for which the result was inactive.
On the same count and under the same terms, next, `Cc1cc(C)c(C)c(C)c1`: “inactive”.
Regarding `Cc1ccc(Br)cc1`, the outcome was inactive.
As for `CC(=O)OC/C=C(/C)CCC=C(C)C`, the result was inactive.
Take `CCCCCCCCCCCCCCBr`: the result was inactive.
Regarding `NCC1CCC(C(=O)Oc2ccc(CCC(=O)O)cc2)CC1` (stereo not given), the result was inactive.
On to `C[C@@H]1CC[C@@]2(OC1)O[C@H]1C[C@H]3[C@@H]4CC[C@H]5C[C@@H](O)CC[C@]5(C)[C@H]4CC(=O)[C@]3(C)[C@H]1[C@@H]2C`, for which the activity change, negative = cytotoxicity is 10.8% [at 5.95 µM] (inactive).
Take `C=COCCCCO`: the outcome was inactive.
The same measure, in the same setting: next, `CN(C)c1ccncc1`: “inactive”; `Cc1cc(C)c(N)c(Cl)c1`: “inactive”.
Take `CC(C)CC(O)Cc1ccccc1` (stereo not given): the outcome was inactive.
The same measure, in the same setting: the same measure for `COCc1nnc(-c2ccc[n+]([O-])c2)n1-c1c(Cl)c(Cl)cc2[nH]c(=O)c(=O)[nH]c12`: “inactive”; for `Cc1ccc(N)nc1`: “inactive”.

Test system in the next assay: not listed separately
As to the kind of experiment: qHTS assay for small molecule agonists of the antioxidant response element (ARE) signaling pathway (AID 743202; active = well fitted activation curve with a large enough effect in the signal ratio in the repeat runs, not every such curve was filed as active; the % refers to the signal ratio). The following applies: HepG2 ARE-bla reporter, beta-lactamase FRET, 16 h; series mostly up to 73.3 µM. An outline of the steps: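 After 16 hours of compound treatment at 37 C, HepG2 cells with a stably integrated ARE-driven beta-lactamase reporter were loaded 2 hours at room temperature with LiveBLAzer B/G FRET substrate and fluorescence intensity measured.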
With `CNC(C)=O`, the Potency result is “inactive”.
Same read-out and setting: the same measure for `CC(=O)c1ccc2ccc3ccccc3c2c1`: “inactive”.
The same measure, in the same setting: the same measure for `CCN1CCN(C(=O)N[C@@H](C(=O)N[C@@H]2C(=O)N3[C@@H]2SC(C)(C)[C@H]3C(=O)O)c2ccccc2)C(=O)C1=O`: “inactive”.
The same measure, in the same setting: next, `Cc1ccc(O)c([N+](=O)[O-])c1`: “inactive”; `CC(=O)Nc1ccc(OCCOCCOc2ccc(NC(C)=O)cc2)cc1`: “inactive”; `Cc1ccc(NC(N)=O)cc1`: “inactive”.
Take `CC(C)(C)c1ccc(N)cc1`: the Potency result was “inactive”.
As to `Clc1cc(Cl)c(Cl)c(Cl)c1Cl`, the Potency result is “inactive”.
With `CC(CC(=O)Cl)CC(C)(C)C` (stereo not given), the Potency result is “inactive”.
On the same count and under the same terms, the same measure for `NNC(=O)CCCCC(=O)NN`: “inactive”.
Still for that read-out and setting: the same measure for `COCCCOc1cc(C[C@@H](C[C@H](N)[C@@H](O)C[C@H](C(=O)NCC(C)(C)C(N)=O)C(C)C)C(C)C)ccc1OC`: “inactive”.
`CCCCS`: the Potency entry was “inactive”.
On to `C[Si](C)(C)O[Si](O)(O)O`, for which the Potency entry is “inactive”.
On to `C/C=C(\C)C=O`, for which the Potency result is “inactive”.
For `O=C(O)Cc1c(Cl)ccc(Cl)c1Cl`, the Potency result is “inactive”.
Consider `CCCCCCCCCCCBr`, for which the Potency result was “inactive”.
`CCc1ccc(CC)cc1`: the Potency entry was “inactive”.
In the case of `CCCCCCCCCCCCCCCCN(C)C`, the activation was 0.808% [at 8.36 µM] (inactive).
Turning to `CC(C)(O)c1ccc(C(C)(C)O)cc1`, the Potency entry was “inactive”.
Same read-out and setting: next, `O=C(OOC(=O)c1ccccc1)c1ccccc1`: “inactive”.
As for `Cc1cc(C)c(C)c(C)c1`, the Potency entry was “inactive”.
The same measure, in the same setting: next, `Cc1ccc(Br)cc1`: “inactive”; `CC(=O)OC/C=C(/C)CCC=C(C)C`: “inactive”.
Consider `CCCCCCCCCCCCCCBr`, for which the Potency entry was “inactive”.
Still for that read-out and setting: the same measure for `NCC1CCC(C(=O)Oc2ccc(CCC(=O)O)cc2)CC1` (stereo not given): “inactive”.
Regarding `C[C@@H]1CC[C@@]2(OC1)O[C@H]1C[C@H]3[C@@H]4CC[C@H]5C[C@@H](O)CC[C@]5(C)[C@H]4CC(=O)[C@]3(C)[C@H]1[C@@H]2C`, the activation was 5.01% [at 8.36 µM] (inactive).
Turning to `CN(C)c1ccncc1`, the Potency entry is “inactive”.
Consider `Cc1cc(C)c(N)c(Cl)c1`, for which the Potency entry was “inactive”.
Still for that read-out and setting: the same measure for `CC(C)CC(O)Cc1ccccc1` (stereo not given): “inactive”.
The same measure, in the same setting: next, `O=C(O)/C=C(\CC(=O)O)C(=O)O`: “inactive”.
Same read-out and setting: the same measure for `COCc1nnc(-c2ccc[n+]([O-])c2)n1-c1c(Cl)c(Cl)cc2[nH]c(=O)c(=O)[nH]c12`: “inactive”.
As to `Cc1ccc(N)nc1`, the Potency result is “inactive”.

(Values after PubChem BioAssay (Tox21).)
